Shown is part of a subset that was picked to be rich in the strongest signals.

The first test relates to Fuc(a1-4)GlcNAc. Kind of test: glycan array binding signal (z-score within array); higher = stronger binding. To be noted: glycan notation: IUPAC condensed, linker removed. In short, it runs like this:
(§1)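 Glycan array data were curated from 3228 arrays in the Consortium for Functional Glycomics database and kept only where the protein sequence was available. Glycan names were converted to IUPAC-condensed notation, and columns mapping to the same glycan were averaged. The binding signal is a within-array Z-score, averaged across arrays of the same protein sequence at different concentrations or buffers and across linkers. Negative Z-scores can be read as non-binding.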
As to “AgI/II Vhelical-GFP (Streptococcus mutans)”, the “glycan array binding signal (z-score)” value was 19.1.

For the substance AgI/IIC123-GFP (Streptococcus mutans), the “glycan array binding signal (z-score)” value is 6.16.

For BambL (Burhholderia ambifaria), Q0B4G1, the “glycan array binding signal (z-score)” value is 6.86.

The next test deals with Fuc(b1-3)GlcNAc. Described as above. To be noted: glycan notation: IUPAC condensed, linker removed. In short, it runs like this: as §1
Turning to Wza (Escherichia coli), P0A930, the “glycan array binding signal (z-score)” value came to 1.51.

In the case of Actinohivin (Actinomycete K97), the “glycan array binding signal (z-score)” value was -0.17.

Take “AgI/II Vhelical-GFP (Streptococcus mutans)”: the “glycan array binding signal (z-score)” value was -0.193.

For BambL (Burhholderia ambifaria), Q0B4G1, the “glycan array binding signal (z-score)” value turned out to be 4.1.

Take LcI (Legionella pneumophila): the “glycan array binding signal (z-score)” value was 0.056.

For the next test, the system named is Gal(a1-3)Gal(b1-3)GlcNAc(b1-2)Man. Described as above. As to conditions: glycan notation: IUPAC condensed, linker removed. In a few lines:
as §1
Turning to Epa22, the “glycan array binding signal (z-score)” value was -0.377.

On to Actinohivin (Actinomycete K97), for which the “glycan array binding signal (z-score)” value was 0.041.

Consider “AgI/II Vhelical-GFP (Streptococcus mutans)”, for which the “glycan array binding signal (z-score)” value is -0.049.

For the origin of these results see the supplement of paper PMC8728848.
